ALDH1A1 block: qHTS Assay for Inhibitors of Aldehyde Dehydrogenase 1 (ALDH1A1). hit rate 7.3% among 220,000. AID 1030, 2008. Purified ALDH1A1, NADH fluorescence, propionaldehyde substrate. Potency, µM (series often up to 75.3 µM), most hits filed as inhibitors
Target sequence (P00352 whole entry, looked up): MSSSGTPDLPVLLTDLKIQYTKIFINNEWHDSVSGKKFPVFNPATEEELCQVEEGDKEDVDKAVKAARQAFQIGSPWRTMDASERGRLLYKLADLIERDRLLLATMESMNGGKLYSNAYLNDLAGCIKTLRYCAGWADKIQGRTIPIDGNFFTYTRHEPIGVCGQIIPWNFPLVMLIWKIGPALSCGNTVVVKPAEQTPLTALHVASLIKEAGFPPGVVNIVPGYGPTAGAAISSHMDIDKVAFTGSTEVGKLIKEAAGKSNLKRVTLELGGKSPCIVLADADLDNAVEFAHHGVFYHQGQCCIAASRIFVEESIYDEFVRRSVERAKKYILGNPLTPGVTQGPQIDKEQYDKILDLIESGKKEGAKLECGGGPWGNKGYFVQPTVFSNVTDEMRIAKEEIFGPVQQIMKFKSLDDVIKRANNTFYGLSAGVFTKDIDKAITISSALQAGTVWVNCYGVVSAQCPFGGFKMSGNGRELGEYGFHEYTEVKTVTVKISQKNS
PNC assembly inh: High Content Assay for Compounds that inhibit the Assembly of the Perinucleolar Compartment | PC3M PTB-GFP, PNC prevalence imaging, 16 h; stronger effect = lower value | activity change (PNC), negative = inhibition, % at 10 µM | hit rate 3.1% among 140,000 | AID 2417, 2010;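 active means readout at or below -70, meaning at least 70% loss of cells showing the perinucleolar compartment, a nuclear body marking cancer cells; inconclusive means readout between -30 and a set limit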
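Read-out is percentage of cells bearing a perinucleolar compartment, from automated 20x imaging of fixed, Hoechst-stained PC3M PTB-GFP cells. Cells were seeded 4 h, then exposed 16 h to compound (23 nl of library stock) in duplicate plates.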
12-hLO inh: qHTS Assay for Inhibitors of 12-hLO (12-human lipoxygenase); AID 1452, 2008; Potency, µM (doses to about 57.1 µM), actives largely listed as inhibitors; purified 12-hLO, xylenol orange hydroperoxide absorbance; hit rate 0.12% among 150,000; Polyunsaturated fatty acid lipoxygenase ALOX12 (Homo sapiens), P18054; active means well fitted inhibition curve with a large enough effect; inconclusive means small, poorly fitted or top-dose-only effect; further: nearly all actives have a fitted effect of over 55% in size
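150 nM 12hLO, 25 mM Hepes pH 7.0 + 0.01% Triton X-100; cpd preinc 15 min RT; 40 uM arachidonic acid, 30 min RT; Fe-XO 30 min; A573/A405 ratio as read-out.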
Lamin A splicing: qHTS Assay for Modulators of Lamin A Splicing; HeLa LMNA splicing GFP/RFP minigene ratio, 48 h; Potency, µM (top dose mostly 46.1 µM), most hits filed as inhibitors; hit rate 0.01% among 200,000; AID 1487, 2009; active means well fitted inhibition curve with a large enough effect in the signal ratio, with a control signal flat, not every such curve was filed as active; inconclusive means small, poorly fitted or top-dose-only effect, or effect the other way, or a change in a side signal; the % refers to the signal ratio
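S3 HeLa cells stably expressing lamin A-EGFP splicing minigene plus DsRed2, 600 cells/well, 48 h compound exposure at 37C. Laser-scanning cytometry; analysed as GFP (500-530 nm)/RFP (575-640 nm) total intensity ratio; 0.5% DMSO vehicle.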
HPGD block: qHTS Assay for Inhibitors of HPGD (15-Hydroxyprostaglandin Dehydrogenase) | Potency, µM, usual class: inhibitors | purified HPGD, NADH fluorescence kinetic, PGE2 substrate | 15-hydroxyprostaglandin dehydrogenase [NAD(+)] (Homo sapiens), P15428 | hit rate 4.3% among 150,000 | AID 894, 2007
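NADH formation kinetics: reaction with 30 uM PGE2 and 1 mM NAD+ (final), 20 nM enzyme, Tris-HCl pH 8 with Tween 20, after 15 min compound preincubation at room temperature. Fluorescence change, last versus first of five reads.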
A number is an active result; [ ] = dose if it differs, or a comment. An excerpt weighted towards active compounds, which were near 10% of everything screened. Unless noted, the call rests on the fitted dose curve; in most records, active means well fitted inhibition curve with a large enough effect (not every such curve was filed as active); inconclusive means small, poorly fitted or top-dose-only effect, or another doubt; inactive means no such curve, though single readings can be large or run the other way.

Screening CCOc1ccc(C(=O)O)cn1 returned ALDH1A1 block inactive and Lamin A splicing inconclusive.
Screening Cc1ccccc1NC(=O)N1CCC(CN2CCCC2)CC1 returned Lamin A splicing inactive.
Cc1cc(=O)[nH]c(N/N=C/c2c(C)nn(-c3ccc(F)cc3)c2Cl)n1 was read as ALDH1A1 block 6.31µM.
`CC1(C)CC(=O)c2cc(NC(=O)c3ccccc3)c(=O)oc2C1` gave ALDH1A1 block inconclusive, PNC assembly inh inactive, 12-hLO inh inactive and Lamin A splicing inactive.
Screening CN(C)c1ccc(CNC(=O)C2CCN(S(=O)(=O)c3ccc4c(ccn4C)c3)CC2)cc1 returned Lamin A splicing inactive.
Cc1cccc(-c2nc(CCNC(=O)c3ccccc3Br)cs2)c1 was read as Lamin A splicing inactive.
COC(=O)C1=C(C)NC(=O)/C1=C\c1cc(C)n(-c2ccccc2F)c1C was read as ALDH1A1 block 15.8µM and Lamin A splicing inactive.
O=C(O)c1ccc(NC(=O)c2cccc(N3C(=O)C4C5CCC(C5)C4C3=O)c2)cc1 (stereo unspecified) was read as ALDH1A1 block inactive, PNC assembly inh inactive, 12-hLO inh inactive, Lamin A splicing inactive and HPGD block inactive.
For Cn1c(SCC(=O)N2CCOCC2)nc2cccnc21 the results were ALDH1A1 block inconclusive, PNC assembly inh inactive, 12-hLO inh inactive and Lamin A splicing inactive.
`COc1ccccc1OCCCn1cc(C#N)c2ccccc21` gave ALDH1A1 block inactive, PNC assembly inh -82, 12-hLO inh inactive, Lamin A splicing inconclusive and HPGD block inactive.
For Cc1ccc(NC(=O)c2cc(=O)c3ccccc3o2)cc1S(=O)(=O)N1CCCCC1 the results were ALDH1A1 block 32µM.
Screening COc1ccccc1/C=C/C=N/N1CCN(Cc2ccccc2)CC1 returned ALDH1A1 block inconclusive, PNC assembly inh inactive, 12-hLO inh inactive, Lamin A splicing inconclusive and HPGD block inactive.
For COCCOC(=O)c1[nH]c2c(c1C)C(=O)CC(c1ccco1)C2 (stereo unspecified) the results were ALDH1A1 block inconclusive, PNC assembly inh -95, 12-hLO inh inactive, Lamin A splicing inconclusive and HPGD block inactive.
Cc1ccccc1C(=O)Nc1sc(C)c(C)c1C(=O)c1ccccc1 was read as ALDH1A1 block inconclusive, PNC assembly inh inactive, 12-hLO inh inactive, Lamin A splicing inconclusive and HPGD block 32µM.
`Cc1cc(F)ccc1NCc1ccccc1[N+](=O)[O-]` gave ALDH1A1 block 0.63µM and Lamin A splicing inactive.
COC(=O)CN1C(=O)S/C(=C/c2cc(C)n(C)c2C)C1=O was read as ALDH1A1 block 14.1µM, PNC assembly inh inconclusive, 12-hLO inh inactive, Lamin A splicing inactive and HPGD block inactive.
For O=C(Cn1cc(S(=O)(=O)Cc2ccccc2Cl)c2ccccc21)Nc1ccc(F)cc1F the results were Lamin A splicing inactive.
`Cc1ccc(-c2n[nH]c(=S)n2/N=C/c2ccc(C)s2)cc1` gave ALDH1A1 block inactive, PNC assembly inh inactive, 12-hLO inh inactive, Lamin A splicing inactive[0.0737 µM] and HPGD block 4µM.
Cc1nn(-c2ccccc2)c(N)c1N=Nc1ccccc1 was read as ALDH1A1 block inconclusive, PNC assembly inh inactive, 12-hLO inh inactive, Lamin A splicing inactive and HPGD block 20µM.
Screening CCN(CC)c1nc2ccccc2nc1C(=O)Nc1cccc(C(C)=O)c1 returned Lamin A splicing inactive.
`Cc1nc2scc(-c3ccc(Cl)cc3)c2c(=O)n1N` gave ALDH1A1 block inactive.
`CCSc1nc2c(c(=O)[nH]c(=O)n2C)n1CC(O)COc1ccccc1C` (stereo unspecified) gave ALDH1A1 block 28µM, PNC assembly inh inconclusive, 12-hLO inh inactive, Lamin A splicing inactive and HPGD block 14µM.
For COc1ccc2cnnc(SCC(=O)Nc3ccc(C(=O)O)cc3)c2c1OC the results were ALDH1A1 block inconclusive, PNC assembly inh inactive, 12-hLO inh inactive, Lamin A splicing inactive and HPGD block inconclusive.
`O=C(O)c1ccccc1CSC1=NCCS1` gave ALDH1A1 block 20µM and Lamin A splicing inactive.
COc1ccc(/C=C/C(=O)c2ccoc2)cc1 was read as ALDH1A1 block inconclusive, PNC assembly inh inactive, 12-hLO inh inactive, Lamin A splicing inactive and HPGD block inconclusive.
Screening O=C(Nc1ccc(N2CCCC2)cc1)c1cccc(F)c1 returned ALDH1A1 block inactive, PNC assembly inh inactive, 12-hLO inh inactive, Lamin A splicing inactive and HPGD block inactive.
`O=C(CSc1nc2ccccc2c(=O)n1CC1CCCCC1)N1CCOCC1` gave ALDH1A1 block inconclusive, PNC assembly inh inactive, 12-hLO inh inactive, Lamin A splicing inactive and HPGD block inactive.
Screening O=C1CC(N2CCCN(C3CC(=O)N(c4ccc(F)cc4)C3=O)CC2)C(=O)N1c1ccc(F)cc1 (stereo unspecified) returned ALDH1A1 block 13µM, PNC assembly inh inactive, 12-hLO inh inactive, Lamin A splicing inactive and HPGD block inactive.
`Cc1ccc(-c2n[nH]c(=S)n2/N=C/c2cccs2)cc1` gave ALDH1A1 block inconclusive, PNC assembly inh inactive, 12-hLO inh inactive, Lamin A splicing inconclusive and HPGD block 13µM.
`Cc1ccc(C2CC(=O)Oc3c(C(C)C)ccc(C)c32)cc1` (stereo unspecified) gave ALDH1A1 block inactive, 12-hLO inh inactive[0.00818 µM] and HPGD block inactive.
CCOC(=O)c1[nH]c(C)c(C(=O)Nc2cc(OC)ccc2OC)c1C was read as ALDH1A1 block inactive, PNC assembly inh -107, 12-hLO inh inactive, Lamin A splicing inconclusive and HPGD block inactive.
`C=CCc1cc(C)ccc1OCCn1ccnc1` gave ALDH1A1 block inconclusive, PNC assembly inh inactive, 12-hLO inh inactive, Lamin A splicing inactive and HPGD block inactive.
`CCn1nnc(NC(=O)c2sc3ccccc3c2Cl)n1` gave ALDH1A1 block 3.16µM, PNC assembly inh inactive, 12-hLO inh inactive, Lamin A splicing inactive and HPGD block inactive.

High-throughput results as filed in PubChem.
